# Screening results as filed in PubChem.
# Tb PFK block – inhibitors of T. brucei phosphofructokinase; O15648; T. brucei PFK, ADP-Glo luminescence; Potency, µM (titrated, usually from 57.5 µM), for the others: at the highest dose activity, negative = inhibition, actives largely listed as inhibitors; 0.17% of 330,000 active;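 also: potency is read from the fitted curve at half-maximal effect; 0% = uninhibited 1x PFK enzyme wells and -100% = no-enzyme wells; nearly all actives have a fitted effect of over 60% in size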
# Target sequence (O15648 whole entry, looked up): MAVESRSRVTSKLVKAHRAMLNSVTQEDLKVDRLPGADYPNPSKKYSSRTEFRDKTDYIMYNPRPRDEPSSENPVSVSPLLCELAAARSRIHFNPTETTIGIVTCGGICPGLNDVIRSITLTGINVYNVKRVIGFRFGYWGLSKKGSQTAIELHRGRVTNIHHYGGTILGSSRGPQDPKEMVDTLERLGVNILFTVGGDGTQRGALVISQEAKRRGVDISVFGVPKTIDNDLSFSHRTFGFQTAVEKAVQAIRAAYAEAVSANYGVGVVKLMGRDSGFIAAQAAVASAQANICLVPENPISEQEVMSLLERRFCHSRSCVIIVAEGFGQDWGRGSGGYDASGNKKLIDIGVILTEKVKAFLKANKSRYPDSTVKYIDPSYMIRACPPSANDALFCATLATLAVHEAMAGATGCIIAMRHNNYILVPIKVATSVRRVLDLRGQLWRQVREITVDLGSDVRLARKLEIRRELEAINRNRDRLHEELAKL
#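 Compounds were pin-transferred as a titration series up to 57 uM into substrate buffer (0.5 mM F6P, 0.1 mM ATP, pH 8.0), then 1.25 nM PFK was added and reactions ran 45 min before ADP-Glo detection.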
# Tb PGK inh – inhibitors of T. brucei phosphoglycerate kinase; 0.043% of 380,000 active; PGK/GAPDH coupled, Kinase-Glo luminescence, 60 min; AID 602233; P07378; Potency, µM (highest dose often 57.5 µM), for the others: at the top dose activity change, negative = inhibition, actives largely listed as inhibitors; also: potency is read from the fitted curve at half-maximal effect; nearly all actives have a fitted effect of over 60% in size
#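 Recombinant glycosomal PGK reaction used 1,3-bisphosphoglycerate generated in-well by GAPDH (100nM final) in 100mM TEA pH 7.6, 5mM MgCl2, 0.01% Tween-20. After 60 minutes at room temperature, ATP was read by Kinase-Glo Plus luminescence end-point.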
# PI4K2A block – blocks human PI4K2A kinase activity; Q9BTU6; purified PI4K2A, ADP-Glo luminescence, 1 h; stronger effect = lower value; activity change, negative = inhibition, % at 76.9 µM; 0.13% of 420,000 active; in the data active = activity change below about -50%; inconclusive = mostly about -30% to -49%;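 also: -100% = wells without enzyme as full effect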
#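 Compounds are screened against recombinant PI4K2A using PI as substrate and ATP, the latter dispensed at 300 microM. Reactions run one hour at ambient temperature before ADP-Glo detection; full inhibition defined by wells lacking enzyme.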
# PI5P4Ka inh – inhibitors of human PI5P4K alpha | PI5P4Kalpha enzyme, ADP-Glo luminescence, 60 min; stronger effect = lower value | 1.2% of 330,000 active | AID 652105 | max response, %; active = max response of -50% or lower; inconclusive = between -30% and -50%; inactive = -30% or higher; also: value at the top dose of about 77 µM
#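 Enzyme plus substrate dispensed, test compounds pinned in, then ATP (5 microM final) added. After 60 min at RT, ADP-Glo reagent 1 for 45 min and reagent 2 for 30 min preceded luminescence imaging.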
# Pin1 inh – human Pin1 inhibition. Q13526. Pin1 FP peptide displacement, HiFluor488, 10 min. Potency, µM (top dose mostly 115 µM), for the others: top-dose activity, negative = inhibition, actives largely listed as inhibitors. 0.009% of 390,000 active. AID 504891; active = well fitted inhibition curve with a large enough effect in the polarisation, with a control signal flat, not every such curve was filed as active; inconclusive = small, poorly fitted or top-dose-only effect, or effect the other way, or a change in a side signal; inactive = no such curve, though single readings can be large or run the other way; the % refers to the polarisation; also: potency is read from the fitted curve at half-maximal effect
# Target sequence (Q13526 whole entry, looked up): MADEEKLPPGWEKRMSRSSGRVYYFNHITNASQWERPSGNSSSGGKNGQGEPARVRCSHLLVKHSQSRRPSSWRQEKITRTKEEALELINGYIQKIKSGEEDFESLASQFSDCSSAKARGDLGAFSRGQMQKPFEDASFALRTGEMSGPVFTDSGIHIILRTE
# Starred values were filed as active, the others as inactive; i = inactive; ? = inconclusive; . = no result given. The sample as a whole holds a higher share of hits than the screen did. Unless noted, calls follow the shape of the dose curve; as a rule, active = well fitted curve in the direction sought with a large enough effect; inconclusive = small, poorly fitted or top-dose-only effect, or another doubt; inactive = no such curve, though single readings can be large; an effect the other way counts as inactive or inconclusive. Unless noted, % is scaled to controls: 0 for no effect and ±100 for the full control effect.
SMILES,Tb PFK block,Tb PGK inh,PI4K2A block,PI5P4Ka inh,Pin1 inh
Cc1ccccc1NC(=O)CSc1nnc(-c2ccco2)n1N,-14%,-7%,1,-6,-8%
COCCN1C(=O)C2=C(C1=O)C1N(C)c3ccccc3[C@@]13C[C@@H](CO)N(C(=O)CCC(=O)OC)C3=N2 (stereo not given in full),.,.,-1,.,.
Cc1ccc(CNc2ncnc3ccc(-c4c(C)noc4C)cc23)o1,.,.,.,.,-19%
C=Cc1c(C)c2cc3[nH]c(cc4nc(cc5nc(cc1[nH]2)C(C)=C5CCC(=O)O)C(CCC(=O)O)=C4C)c(C)c3C=C,?,10µM*,?,-51*,32µM*
COc1cccc(OCCOc2ccc(/C=C3/SC(=S)NC3=O)cc2)c1,-10%,-20%,-8,-85*,49%
O=C1N/C(=N/S(=O)(=O)c2ccccc2)S/C1=C/c1cccnc1,22%,i,-18,-57*,-13%
C/C(=N\O)[C@@H](C)NCC(C)(C)CN[C@H](C)/C(C)=N/O,.,.,-1,.,.
O=C(CSc1nnc(-c2ccncc2)n1-c1ccccc1Cl)Nc1ccc(C(=O)O)cc1,-15%,1%,1,-65*,1%
CC(C)CN1C(=O)[C@@]2(CC(=O)N(C)C2c2ccccc2)c2cc(-n3cc(-c4ccccc4)nn3)ccc21 (stereo not given in full),.,.,0,.,.
CN(C)/C=C1/C(=O)N(c2ccc([N+](=O)[O-])cc2)N=C1c1ccccc1,0%,.,.,.,.
O=C(O)c1ccc2c(c1)S(=O)(=O)c1cc(N3CCN(c4cnccn4)CC3)ccc1C2=O,.,-11%,-10,-67*,.
O=C1C=C(N2CCOCC2)c2ccccc2C1=O,-4%,-22%,-75*,-8,-22%
O=c1c2ccccc2nc2sc(Nc3ccc4c(c3)CCC4)nn12,.,.,.,.,68%
O=C1CCC[C@H]2CC3(CC[C@]24CCCN14)OCCO3,.,.,-5,.,.
Cc1cccc(Nc2n[nH]c(=S)s2)c1C,3%,-2%,1,.,-1%
CCC(=O)NC(c1cccs1)c1cc([N+](=O)[O-])c2cccnc2c1O (stereo not given),11%,-1%,3,-19,6%
N#Cc1nc(Nc2cccc3ccccc23)nc(NC2CCCC2)n1,.,.,.,.,14%
Fc1ccc(N=C2NN=C(c3cc(F)ccc3F)CS2)cc1,0%,-9%,-1,-13,-1%
COc1ccc(C(=O)Nc2noc3ccccc23)cc1,.,.,-73*,.,-4%
Cc1occc1C(=O)N/N=C/c1ccc(OCc2ccccc2)cc1,-4%,-13%,-5,2,7%
CCCc1cc2c(OC(=O)CC)c(-c3ccc(C(=O)OCC)o3)c(=O)oc2cc1OC,-1%,-4%,-4,-65*,0%
COCCCNC(=O)CSc1ccsc1[N+](=O)[O-],-6%,4%,3,-20,?
CC(=O)Nc1nc2ncccn2c1-c1ccccc1,.,.,-3,.,.
CCCc1c(C(=O)N/N=C/c2c[nH]c3ccccc23)nnn1-c1nonc1N,.,4%,0,0,.
O=C1C(Cl)=C(NCCCO)C(=O)c2ccccc21,-1%,-10%,-13,-4,2%
SMILES,Tb PFK block,Tb PGK inh,PI4K2A block,PI5P4Ka inh,Pin1 inh
CCCCCC(=O)Nc1cc(S(=O)(=O)O)cc2cc(S(=O)(=O)O)cc(O)c12,.,1.1µM*,-59*,-86*,?
NSc1nc(N)c2nc(-c3ccccc3)c(-c3ccccc3)nc2n1,-2%,-3%,-4,-53*,4%
CC(C)CN1C(=O)C[C@@]2(C(=O)N(C)c3ccc(NC(=O)C(F)(F)F)cc32)C1c1ccccc1 (stereo not given in full),.,.,-2,.,.
COc1ccc(/C=C2\SC(=S)N(NS(=O)(=O)c3ccccc3)C2=O)c(OC)c1,-1%,-10%,-13,-58*,16%
Cc1ccc2c(c1)C1CS(=O)(=O)N(CCc3ccccc3)CN1C2 (stereo not given),.,.,1,.,.
N#Cc1cc(Sc2ccccn2)c([N+](=O)[O-])cc1C#N,-14%,-4%,-6,-86*,0%
CSC1=C(C#N)C2(CCCCC2)C(C(=O)Nc2ccccc2)=C(C)N1,.,-1%,10,3,1%
O=C(NCc1ccco1)C1CCCN(S(=O)(=O)c2ccccc2[N+](=O)[O-])C1 (stereo not given),.,.,0,.,.
CCCNC(=O)C1(C)CCN(C(=O)c2cc(C)nn2C(C)(C)C)C1 (stereo not given),.,.,3,5,.
O=C(c1cc(-c2ccco2)nn1-c1cccc(Cl)c1)N1CCCCC1,-19%,0%,-16,-82*,21%
COC(=O)c1ccc2c(c1)C(=O)/C(=C/c1ccc(O)cc1)O2,0%,1%,-2,-9,?
COc1ccc([C@H]2Oc3cc(O)cc(O)c3C(=O)C2[C@@H]2C(=O)c3c(O)cc(O)cc3O[C@@H]2c2ccc(OC)cc2)cc1 (stereo not given in full),7%,0%,3,-58*,7%
C=C(C)C(=O)Nc1cccc(C2=NOC3(C2)C[C@H](C(N)=O)N(C(=O)CC)C3)c1 (stereo not given in full),?,5.6µM*,-14,-17,-15%
O=C(COc1ccccc1)N/N=C/c1ccc([N+](=O)[O-])o1,0%,-13%,-9,-55*,-15%
O=C(/C=C/c1ccco1)Nc1cccc(NC(=O)/C=C/c2ccco2)n1,?,-9%,-8,-58*,29%
Cc1ccc(NNS(=O)(=O)c2ccc(C)cc2)cc1,?,-7%,-4,-63*,4%
O=c1nccc(N/N=C/c2ccccc2O)[nH]1,-23%,-29%,-53*,-24,?
O=C(NOCC1CC1)c1ccc(F)c(F)c1Nc1ccc(I)cc1Cl,.,.,1,.,.
O=C(NNC(=O)c1cccc(-n2cccc2)c1)c1ccccc1,-5%,-4%,6,0,-2%
